Experiment [1] can be described thus: qHTS of pediatric cancer cell lines to identify multiple opportunities for drug repurposing: Primary screen for SK-N-MC cells (AID 1347093). Note: potency is the fitted concentration of half-maximal effect. The following applies: SK-N-MC viability, CellTiter-Glo luminescence, 48 h; series mostly up to 46 µM. A digest of the protocol: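 Metabolically active cells were quantified by ATP-dependent luminescence (CellTiter-Glo, 15 min at room temperature) following 48 h treatment. Cells had been plated at 500-1,000 per well and settled for 5 h beforehand.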

The nature of experiment [2]: qHTS of pediatric cancer cell lines to identify multiple opportunities for drug repurposing: Primary screen for BT-37 cells (AID 1347094). Note: potency is the fitted concentration of half-maximal effect. The following applies: BT-37 viability, CellTiter-Glo luminescence, 48 h; series mostly up to 57.3 µM. A digest of the protocol: (§1)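 Readout: CellTiter-Glo luminescence, 48 h treatment. Controls DMSO (neutral) and bortezomib 2.3 µM final (positive). Potency and efficacy taken from primary-screen concentration-response curves.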
For orientation: qHTS replaces the single test concentration by a dilution series.

Experiment [3] in a line: qHTS of pediatric cancer cell lines to identify multiple opportunities for drug repurposing: Primary screen for NB-EBc1 cells (AID 1347095). Note: potency is the fitted concentration of half-maximal effect. The conditions noted are these: NB-EBc1 neuroblastoma viability, CellTiter-Glo luminescence, 48 h; series mostly up to 46 µM. A digest of the protocol: as §1
Experiment [4] is described as follows: qHTS of pediatric cancer cell lines to identify multiple opportunities for drug repurposing: Primary screen for U-2 OS cells (AID 1347096). Note: nearly all actives have a fitted effect of over 50% in size. The following applies: U-2 OS viability, CellTiter-Glo luminescence, 48 h; series mostly up to 46 µM. The method, boiled down:
(§2)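 Cells (500-1,000/well) rested 5 h, then received compounds for 48 h; metabolically active cells were measured by CellTiter-Glo luminescence. Final concentrations spanned up to 46 µM (MIPE, 11-point) or 0.59 nM-46 µM (NPC, 8-point) in primary screens, 11-point in follow-ups.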

Experiment [5] is described as follows: qHTS of pediatric cancer cell lines to identify multiple opportunities for drug repurposing: Primary screen for SK-N-SH cells (AID 1347098). Note: nearly all actives have a fitted effect of over 65% in size. Note: potency is the fitted concentration of half-maximal effect. The following applies: SK-N-SH viability, CellTiter-Glo luminescence, 48 h; series mostly up to 57 µM. A digest of the protocol:
as §2

Experiment [6] can be described thus: qHTS of pediatric cancer cell lines to identify multiple opportunities for drug repurposing: Primary screen for NB1643 cells (AID 1347099). Note: nearly all actives have a fitted effect of over 50% in size. The following applies: NB1643 neuroblastoma viability, CellTiter-Glo luminescence, 48 h; series mostly up to 46 µM. A digest of the protocol: as §1
Experiment [7] in a line: qHTS of pediatric cancer cell lines to identify multiple opportunities for drug repurposing: Primary screen for LAN-5 cells (AID 1347100). Note: potency is the fitted concentration of half-maximal effect. The conditions noted are these: LAN-5 neuroblastoma viability, CellTiter-Glo luminescence, 48 h; series mostly up to 46 µM. A digest of the protocol:
as §2

Experiment [8] can be described thus: qHTS of pediatric cancer cell lines to identify multiple opportunities for drug repurposing: Primary screen for BT-12 cells (AID 1347101). Note: nearly all actives have a fitted effect of over 25% in size. Note: potency is the fitted concentration of half-maximal effect. The following applies: BT-12 viability, CellTiter-Glo luminescence, 48 h; series mostly up to 57.3 µM. The method, boiled down:
as §2

Experiment [9] can be described thus: qHTS of pediatric cancer cell lines to identify multiple opportunities for drug repurposing: Primary screen for Rh18 cells (AID 1347102). Note: nearly all actives have a fitted effect of over 65% in size. The conditions noted are these: Rh18 rhabdomyosarcoma viability, CellTiter-Glo luminescence, 48 h; series mostly up to 46 µM. The method, boiled down:
as §2

The nature of experiment [10]: qHTS of pediatric cancer cell lines to identify multiple opportunities for drug repurposing: Primary screen for Saos-2 cells (AID 1347097). Note: nearly all actives have a fitted effect of over 40% in size. Note: potency is the fitted concentration of half-maximal effect. The conditions noted are these: Saos-2 viability, CellTiter-Glo ATP luminescence, 48 h; series mostly up to 46 µM. A digest of the protocol: as §1

Records with an inconclusive call do not appear. Values without a mark were called inactive. Activity calls are given as the source filed them. Calls come from the whole dose curve; as a rule, active = well fitted curve in the direction sought with a large enough effect; inconclusive = small, poorly fitted or top-dose-only effect, or another doubt; inactive = no such curve, though single readings can be large; an effect the other way counts as inactive or inconclusive.

With `COC(=O)CCCCC(CCSS/C(CCO)=C(\C)N(C=O)Cc1cnc(C)nc1N)SC(C)=O` (configuration not stated), the Potency entry in experiment [1], in [2], in [3], in experiment [4], in experiment [5] and in [6] was “inactive” each time. Moreover, the Potency entry in experiment [7], in experiment [8] and in experiment [9] was “inactive” throughout.
`CC(C)=CCC/C(C)=C/CC/C(C)=C/C(=O)OCC(=O)[C@@]1(O)CC[C@H]2[C@@H]3CCC4=CC(=O)C=C[C@]4(C)[C@H]3[C@@H](O)C[C@@]21C`: the Potency result in experiment [1], in experiment [2], in experiment [4], in experiment [5], in experiment [6] and in experiment [9] was “inactive” throughout. For the same molecule, the values for the Potency in experiment [3] and in [7] were 21.1 µM (active) and 13.3 µM (active), respectively.
With `Cn1cc(S(C)=O)c(=O)c2ccc(F)cc21` (configuration not stated), the Potency entry in [1], in experiment [2], in experiment [3], in experiment [10], in [5] and in [6] was “inactive” in each case. Besides, the Potency entry in experiment [7], in experiment [8] and in experiment [9] was “inactive” each time.
Consider `CCCCCCCC(=O)[O-].CCCCCCCC(=O)[O-].[Zn+2]`, for which the Potency entry in [1], in experiment [2], in [3], in experiment [4], in experiment [10] and in [7] was “inactive” throughout. Also, in experiment [9], the Potency entry is “inactive”.
For the molecule `CC(=O)N(CC(=O)N(C)C)c1ccccc1`, the Potency entry in experiment [1], in experiment [2], in [3], in [4], in [5] and in experiment [6] was “inactive” throughout. Moreover, the Potency entry in experiment [7], in experiment [8] and in [9] was “inactive” in each case.
As to `Cc1cnc(NS(=O)(=O)c2ccc(N)cc2)nc1`, the Potency result in experiment [1], in [2], in experiment [4], in experiment [10], in experiment [5] and in experiment [6] was “inactive” each time. Besides, the Potency entry in [7], in experiment [8] and in experiment [9] was “inactive” in each case.
With `O=C(O)c1ccccc1S`, the Potency entry in experiment [1], in experiment [2], in experiment [4], in experiment [10], in experiment [5] and in experiment [6] was “inactive” throughout. Also, the Potency entry in experiment [7], in experiment [8] and in experiment [9] was “inactive” throughout.
On to `CC(NN)c1ccccc1` (configuration not stated), for which the Potency result in [1], in [2], in [4], in [10], in experiment [5] and in experiment [6] was “inactive” throughout. For the same molecule, the Potency result in experiment [7], in [8] and in experiment [9] was “inactive” throughout.
Take `O=C(OCC(COC(=O)c1cccnc1)(COC(=O)c1cccnc1)COC(=O)c1cccnc1)c1cccnc1`: the Potency result in [1], in experiment [2], in [4], in [10], in [6] and in [7] was “inactive” throughout. For the same molecule, the Potency entry in [8] and in experiment [9] was “inactive” each time.
On to `CCCCOC(=O)CCCCCCCCC(=O)OCCCC`, for which the Potency entry in [1], in experiment [2], in experiment [4], in experiment [10], in experiment [5] and in experiment [6] was “inactive” throughout. The Potency entry in experiment [7], in experiment [8] and in experiment [9] was “inactive” throughout.
Consider `O=C(CO)[C@@H](O)[C@H](O)[C@@H](O)CO`, for which the Potency result in experiment [1], in experiment [2], in experiment [3], in experiment [10], in experiment [5] and in [6] was “inactive” throughout. Besides, the Potency entry in experiment [8] and in [9] was “inactive” throughout.
As for `CC[C@@]1(O)C(=O)OCc2c1cc1n(c2=O)Cc2c-1nc1ccccc1c2/C=N/OC(C)(C)C`, the Potency was 21.1 nM (active) in experiment [1]; 30.9 nM (active) in experiment [2]; 0.0211 µM (active) in experiment [3]; 0.0596 µM (active) in experiment [10]; 0.194 µM (active) in [5]; 0.0211 µM (active) in [7]. In addition, in experiment [8], the Potency is 246 nM (active).
For the molecule `COc1cc(NS(=O)(=O)c2ccc(N)cc2)nc(C)n1`, the Potency entry in experiment [1], in experiment [2], in experiment [4], in [10], in experiment [5] and in [7] was “inactive” throughout. Also, the Potency entry in experiment [8] and in experiment [9] was “inactive” each time.
As for `CCCCC(CC)CNC(=O)CC(C)OC(=O)CCC(=O)O` (configuration not stated), the Potency entry in [1], in experiment [2], in experiment [4], in [10], in experiment [5] and in [6] was “inactive” throughout. Also, the Potency entry in experiment [7], in [8] and in experiment [9] was “inactive” each time.
With `Cc1nc(N)nc(N)c1-c1ccc(Cl)c(Cl)c1`, the Potency in experiment [1] was 33.5 nM (active); in experiment [2], 550 nM (active); in experiment [3] it was 0.422 µM (active); in [8], 872 nM (active). The Potency result in experiment [9] is “inactive”.
In the case of `O=C(O)Cn1c(=O)n(Cc2ccc(Br)cc2F)c(=O)c2ccc(Cl)cc21`, the Potency result in [1], in experiment [2], in experiment [4], in experiment [10], in experiment [5] and in experiment [6] was “inactive” in each case. Also, the Potency entry in experiment [7] and in experiment [9] was “inactive” each time.
Consider `CCN(CC)C(=O)C1CN2CCc3cc(OC)c(OC)cc3C2CC1OC(C)=O` (configuration not stated), for which the Potency result in [1], in experiment [2], in experiment [3], in experiment [6], in experiment [7] and in [8] was “inactive” throughout. The Potency entry in experiment [9] is “inactive”.
`O=C(Nc1ccc(Cl)cc1)Nc1ccc(Cl)c(C(F)(F)F)c1`: the Potency in experiment [1] is 4730 nM (active); in [2], 27600 nM (active); in [3] it was 5.96 µM (active); in experiment [10], 13.3 µM (active); in experiment [5], 8.64 µM (active); in experiment [8] it was 9780 nM (active).
Take `C[C@H]1C[C@H]2[C@@H]3CCC4=CC(=O)C=C[C@]4(C)[C@H]3C(=O)C[C@]2(C)[C@@]1(O)C(=O)CO`: the Potency result in experiment [1], in [2], in experiment [4], in experiment [10], in experiment [5] and in experiment [6] was “inactive” in each case. Moreover, the Potency entry in [7], in experiment [8] and in experiment [9] was “inactive” each time.
Consider `CCN(CC)CC(=O)OCC(=O)[C@@]1(O)CC[C@H]2[C@@H]3CCC4=CC(=O)CC[C@]4(C)[C@H]3[C@@H](O)C[C@@]21C`, for which the Potency entry in [1], in experiment [2], in experiment [4], in experiment [10], in [5] and in experiment [6] was “inactive” each time. Moreover, the Potency entry in [7], in experiment [8] and in [9] was “inactive” each time.
`COc1ccc2c(c1)c(CC(=O)OC/C=C(\C)CC/C=C(\C)CCC=C(C)C)c(C)n2C(=O)c1ccc(Cl)cc1`: the Potency result in [1], in [2], in experiment [3], in experiment [10], in experiment [5] and in experiment [6] was “inactive” in each case. The Potency entry in [7] and in experiment [9] was “inactive” throughout.
As for `CC(C)NCCCC1(C(N)=O)c2ccccc2-c2ccccc21`, the Potency entry in [1], in experiment [2], in [4], in experiment [10], in experiment [5] and in experiment [6] was “inactive” in each case. In addition, the Potency entry in experiment [7] and in [9] was “inactive” throughout.
As for `COC(=O)c1ccc(NC(C)=O)cc1OC`, the Potency result in [1], in experiment [2], in [3], in experiment [5], in [6] and in experiment [7] was “inactive” in each case. The Potency entry in [8] and in experiment [9] was “inactive” each time.
On to `CCOC(=O)NNc1ccc(N(CC)CC(C)O)nn1` (configuration not stated), for which the Potency result in experiment [1], in [2], in experiment [3], in experiment [10], in [5] and in experiment [8] was “inactive” throughout. Also, the Potency entry in [9] is “inactive”.
As to `CCOC(=O)c1ccc(NC(=O)CN2CCCCC2)cc1`, the Potency entry in experiment [1], in experiment [2], in experiment [4], in experiment [10], in experiment [5] and in experiment [6] was “inactive” in each case. Moreover, the Potency result in [7], in experiment [8] and in experiment [9] was “inactive” in each case.
